Data on five compounds can be found in PubChem BioAssay (NCATS).

Results filed as inconclusive are left out. Active and inactive are the calls of the source. Unless noted, calls follow the shape of the dose curve; as a rule, active = well fitted curve in the direction sought with a large enough effect; inconclusive = small, poorly fitted or top-dose-only effect, or another doubt; inactive = no such curve, though single readings can be large; an effect the other way counts as inactive or inconclusive.

Assay [1] has as its target Lysosomal acid glucosylceramidase (Homo sapiens) (UniProt P04062). Kind of assay: Glucocerebrosidase-p2 (AID 348; in the data active = potency below about 10 µM; also: potency is read from the fitted curve at half-maximal effect). The conditions noted are these: purified GBA, blue fluorogenic substrate, 40 min. In a few lines:
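Compounds titrated from 0.6 nM upwards against 0.2 nM enzyme in pH 5.9 citric acid/KH2PO4, taurocholate, tween-20; blue fluorogenic substrate 80 uM, 40 min room temperature, stopped and read Ex 365/Em 440 for AC50.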

The nature of assay [2]: AP1 Signaling Pathway (AID 357; active = well fitted curve in either direction with a large enough effect, not every such curve was filed as active;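 also: ME-180 reporter cells stimulated with EGF at its EC50 level; % is scaled to controls: 0 for no effect and ±100 for the full control effect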). The conditions noted are these: ME-180 AP-1-bla reporter, EGF-induced, beta-lactamase ratio, 5 h; at 7.69 µM (top of the series) unless noted. The method in brief:
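Read-out was the 460nm/530nm emission ratio (excitation 405nm) after CCF4 loading for 2.5 hours at room temperature. Cells carried an AP-1-driven beta-lactamase reporter, were stimulated with EC50 EGF plus compound for 5 hours, and AC50 values came from titrations.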

The target of assay [3] is Cytochrome P450 1A2 (Homo sapiens) (UniProt P05177). Description: p450-cyp1a2 (AID 410; calls by dose curve; also: potency is read from the fitted curve at half-maximal effect). Conditions: recombinant CYP1A2, luciferin-ME demethylation, luminescence; series mostly up to 57 µM. In a few lines:
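Luminescent readout of luciferin formed from Luciferin-ME by human CYP1A2; data normalized against complete inhibition by 57 uM furafylline. Enzyme 20nM, substrate 100uM at Km, 100mM KPO4 buffer, 60 min reaction at room temperature.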

The nature of assay [4]: NFAT Signaling Pathway (AID 444; active = well fitted curve in either direction with a large enough effect, not every such curve was filed as active;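 also: carbachol stimulus at about its EC50 of 1 µM final; % is scaled to controls: 0 for no effect and ±100 for the full control effect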). The conditions noted are these: Jurkat NFAT-bla M1, carbachol, beta-lactamase ratio, 5 h; at 7.69 µM (top of the series) unless noted. The method in brief:
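Jurkat cells with NFAT-driven β-lactamase reporter and co-expressed M1 receptor, stimulated with carbachol (final 1 uM, ~EC50), compound titration, 5 h at 37 °C. CCF4 loaded 1 h at RT; 460/530 nm ratio gave %activity and AC50.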

Assay [5] in a line: Stat Signaling Pathway (AID 446; active = well fitted curve in either direction with a large enough effect, not every such curve was filed as active;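 also: ME-180 cervical cancer cells given 40 pM IL-6 alongside compound; SIE-controlled beta-lactamase reporter measured as 460/530 nm FRET emission ratio; % is scaled to controls: 0 for no effect and ±100 for the full control effect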). Conditions: ME-180 SIE beta-lactamase reporter, IL-6 stimulated, 5 h; at 7.69 µM (top of the series) unless noted. In a few lines: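 ME-180 cells carrying a SIE-driven beta-lactamase reporter are stimulated with 40 pM IL-6 for 5 h at 37C in the presence of compound. The 460/530 nm FRET substrate ratio is read after 2.5 h at RT. Data are normalised to 300 pM IL-6 and to 125 nM JAK inhibitor controls.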

For assay [6], the target named is Glucocorticoid receptor (Homo sapiens) (UniProt P04150). Description: GR-GFP Redistribution (AID 450;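 active = compounds whose dose series gives a full or clear partial fitted curve of increased nuclear translocation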; also: potency is read from the fitted curve at half-maximal effect). Conditions: U2OS GR-GFP nuclear translocation, laser cytometry, 2 h.
Sequence of Glucocorticoid receptor (Homo sapiens) (P04150 whole entry, looked up, the tested form may be a part): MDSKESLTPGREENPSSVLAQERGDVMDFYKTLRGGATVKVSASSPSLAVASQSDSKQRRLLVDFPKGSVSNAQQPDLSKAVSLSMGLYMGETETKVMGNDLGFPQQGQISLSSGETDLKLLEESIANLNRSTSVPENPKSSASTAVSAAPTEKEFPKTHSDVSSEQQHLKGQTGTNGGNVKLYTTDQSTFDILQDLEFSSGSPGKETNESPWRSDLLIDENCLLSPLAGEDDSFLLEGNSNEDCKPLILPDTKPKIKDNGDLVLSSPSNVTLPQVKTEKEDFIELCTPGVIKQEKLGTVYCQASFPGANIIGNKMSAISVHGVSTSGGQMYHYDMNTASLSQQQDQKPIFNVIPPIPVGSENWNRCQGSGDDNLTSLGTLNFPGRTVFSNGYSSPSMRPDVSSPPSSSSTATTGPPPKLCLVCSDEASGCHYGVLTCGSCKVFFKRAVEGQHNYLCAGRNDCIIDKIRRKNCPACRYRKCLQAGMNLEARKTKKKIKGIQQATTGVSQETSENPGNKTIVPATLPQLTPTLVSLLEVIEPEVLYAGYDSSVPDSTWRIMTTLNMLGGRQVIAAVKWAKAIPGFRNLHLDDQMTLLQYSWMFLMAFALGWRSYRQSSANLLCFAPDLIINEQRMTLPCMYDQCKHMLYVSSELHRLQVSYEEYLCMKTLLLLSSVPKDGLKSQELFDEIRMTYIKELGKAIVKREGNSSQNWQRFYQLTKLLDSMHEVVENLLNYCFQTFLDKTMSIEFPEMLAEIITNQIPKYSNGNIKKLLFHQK
For assay [7] the target is unchanged. Description: GR-EFC Redistribution (AID 451; calls by dose curve; also: potency is read from the fitted curve at half-maximal effect). Conditions: CHO-K1 GR-EFC translocation, beta-gal luminescence, 2 h. In a few lines: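 CHO-K1 cells expressing nuclear EA and GR-ED fragments of b-gal; compounds titrated up to 46 uM final, 2 h at 37 C. GR nuclear translocation read as complemented b-gal luminescence after 1 h RT detection.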
For assay [8], the target named is Mitogen-activated protein kinase 10 (Mus musculus) (UniProt Q61831). Kind of assay: JNK3 AlphaScreen Assay (AID 530; active = well fitted curve in either direction with a large enough effect, not every such curve was filed as active;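 also: kinase came from lysate of stimulated human HepG2 cells; signal reports phosphorylation of biotinylated GST-cJun 1-79 at Ser73 with 10 µM ATP; % is scaled to controls: 0 for no effect and ±100 for the full control effect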). The conditions noted are these: JNK3 lysate, c-Jun phosphorylation; series mostly up to 57.1 µM. The method in brief: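 Pre-activated (IL-1β/TNFα) JNK3 in HepG2 lysates phosphorylates biotin-GST-cJun(1-79), 10 uM ATP; anti-phospho-cJun(Ser73) AlphaScreen read at room temperature, pH 7.6 Tris buffer. Compounds pre-incubated 15 min as titrations.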
In general terms: Bead proximity is the source of the signal in Alpha formats.

Assay [9] deals with 3',5'-cyclic-AMP phosphodiesterase 4B (Homo sapiens) (UniProt Q07343). Kind of assay: qHTS Assay for Inhibitors of PDE-IV (AID 607; active = well fitted activation curve with a large enough effect in the main read-out, with a control signal flat, not every such curve was filed as active; also: % of control where 0% means no effect). The conditions noted are these: HEK293 ACTOne CNG channel cells, membrane potential fluorescence; series mostly up to 22.9 µM. The method in brief: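 HEK293 ACTOne cells with CNG channel (1000/well), endogenous PDE4; membrane potential dye, compounds up to 22.9 uM final. Fluorescence Ex 535/Em 590; RO 20-1724 (100 uM final) as reference.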
Sequence of 3',5'-cyclic-AMP phosphodiesterase 4B (Homo sapiens) (Q07343 whole entry, looked up): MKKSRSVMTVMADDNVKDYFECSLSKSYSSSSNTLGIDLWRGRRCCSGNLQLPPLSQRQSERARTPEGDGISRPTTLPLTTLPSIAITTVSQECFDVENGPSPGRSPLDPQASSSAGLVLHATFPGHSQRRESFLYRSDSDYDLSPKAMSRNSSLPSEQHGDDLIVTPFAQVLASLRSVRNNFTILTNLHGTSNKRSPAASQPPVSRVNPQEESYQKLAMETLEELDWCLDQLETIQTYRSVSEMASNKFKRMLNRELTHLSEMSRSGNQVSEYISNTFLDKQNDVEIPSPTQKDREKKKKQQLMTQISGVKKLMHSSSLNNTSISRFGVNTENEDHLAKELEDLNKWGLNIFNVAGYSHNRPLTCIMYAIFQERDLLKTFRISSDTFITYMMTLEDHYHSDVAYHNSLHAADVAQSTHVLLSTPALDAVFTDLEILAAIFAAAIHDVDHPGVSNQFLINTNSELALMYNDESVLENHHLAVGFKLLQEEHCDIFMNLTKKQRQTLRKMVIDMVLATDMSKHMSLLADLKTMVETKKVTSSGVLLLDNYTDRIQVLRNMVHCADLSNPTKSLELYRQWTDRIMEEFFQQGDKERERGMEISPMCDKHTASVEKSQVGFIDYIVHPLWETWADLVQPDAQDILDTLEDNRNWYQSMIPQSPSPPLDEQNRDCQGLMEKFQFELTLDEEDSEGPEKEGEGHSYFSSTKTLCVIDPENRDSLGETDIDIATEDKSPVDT
(In general: In qHTS, concentration-response curves come from the screen itself.)

For assay [10], the target named is Cytochrome P450 3A4 (Homo sapiens) (UniProt P08684). Description: qHTS Assay for Inhibitors and Substrates of Cytochrome P450 3A4 (AID 884). Also: potency is read from the fitted curve at half-maximal effect; nearly all actives have a fitted effect of over 50% in size. The conditions noted are these: recombinant CYP3A4, Luciferin-PPXE luminescence; series mostly up to 57.1 µM. In a few lines: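 20 nM human CYP3A4 with 25 uM Luciferin-PPXE (at KM) in 200 mM KPO4, preincubated 10 min with compound; NADPH regeneration started a 60 min RT reaction. Luciferin detected by luminescence, normalized to 57 uM ketoconazole as full inhibition.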
Sequence of Cytochrome P450 3A4 (Homo sapiens) (P08684 whole entry, looked up): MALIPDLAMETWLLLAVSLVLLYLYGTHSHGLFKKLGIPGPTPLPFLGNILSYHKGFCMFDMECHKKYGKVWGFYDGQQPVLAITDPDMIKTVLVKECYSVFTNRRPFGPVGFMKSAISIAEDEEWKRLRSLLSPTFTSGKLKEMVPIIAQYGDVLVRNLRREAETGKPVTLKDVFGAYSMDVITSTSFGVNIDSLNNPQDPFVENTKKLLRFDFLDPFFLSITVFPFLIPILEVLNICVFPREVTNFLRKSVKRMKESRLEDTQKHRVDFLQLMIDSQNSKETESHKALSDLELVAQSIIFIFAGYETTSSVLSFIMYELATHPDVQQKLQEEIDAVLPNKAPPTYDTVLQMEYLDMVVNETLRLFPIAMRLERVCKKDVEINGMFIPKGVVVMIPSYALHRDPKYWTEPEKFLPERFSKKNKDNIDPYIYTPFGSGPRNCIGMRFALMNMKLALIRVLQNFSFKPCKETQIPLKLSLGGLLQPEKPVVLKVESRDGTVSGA

The target is the same in assay [11]. Description: qHTS Assay for Activators of Cytochrome P450 3A4 (AID 885). Also: nearly all actives have a fitted effect of over 65% in size. The conditions noted are these: recombinant CYP3A4, Luciferin-PPXE luminescence, 60 min; series mostly up to 57.1 µM. In a few lines:
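Human CYP3A4 (20 nM) with Luciferin-PPXE at 25 uM (its KM) in 200 mM KPO4; 10 min compound preincubation, then NADPH regeneration and 60 min reaction at RT. Luciferin read by luminescence; normalized to 57 uM ketoconazole full inhibition.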

Assay [12] in a line: qHTS Assay for Lipid Storage Modulators (AID 1519; calls by dose curve; also: potency is read from the fitted curve at half-maximal effect). The conditions noted are these: Drosophila S3 cells, BODIPY lipid droplet/cell ratio, laser cytometry, cells loaded with oleic acid; for activity change, negative = inhibition: at 57.5 µM (top of the series). The method in brief:
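Cells seeded at 5,000 per well were treated with compounds over a concentration series and loaded with oleic acid (400 uM, as added). Lipid droplet fluorescence (488 nm excitation, 500-530 nm channel) was read by laser-scanning cytometry and normalized to 20 uM Triacsin C.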

The target in assay [13] is Dual specificity protein kinase CLK4 (Homo sapiens) (UniProt Q9HAZ1). Description: qHTS Assay for Inhibitors of CDC-like Kinase 4 (Kinase-Glo Assay) (AID 1770). Also: nearly all actives have a fitted effect of over 65% in size. Also: potency is read from the fitted curve at half-maximal effect. The conditions noted are these: recombinant Clk4, Kinase-Glo ATP depletion luminescence; series mostly up to 66.7 µM. The method in brief:
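Substrate mix (RS peptide 100 uM, ATP 1 uM) dispensed, compound pinned in, then Clk4 added to 25 nM final. Incubated 4.5 h at RT; Kinase-Glo reagent added, luminescence read after 5 min.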

For assay [14] the target is unchanged. Kind of assay: qHTS Assay for Inhibitors of CDC-like Kinase 4 (ADP-Glo Assay) (AID 1771). Also: nearly all actives have a fitted effect of over 70% in size. Also: potency is read from the fitted curve at half-maximal effect. Conditions: recombinant CLK4, ADP-Glo luminescence; series mostly up to 80 µM. In a few lines:
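Luminescence from ADP-Glo reports ADP produced by 25 nM Clk4 acting on 100 uM RS repeat peptide with 1 uM ATP over 1 hr at room temperature; residual ATP is depleted before ADP is converted to ATP for detection.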

Assay [15] has as its target Ubiquitin carboxyl-terminal hydrolase 1 (Homo sapiens) (UniProt O94782). Kind of assay: Inhibitors of USP1/UAF1: Pilot qHTS (AID 504865).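 Also: rhodamine fluorescence freed from ubiquitin-rhodamine substrate followed over time; top concentration of the series differs between compounds; % is scaled to controls: 0 for no effect and ±100 for the full control effect; nearly all actives have a fitted effect of over 35% in size.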 Conditions: purified USP1/UAF1, Ub-rhodamine cleavage fluorescence; series mostly up to 54.9 µM. In a few lines: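 In 50mM HEPES pH 7.8 containing 0.5mM EDTA, 1mM TCEP, 0.1 mg/ml BSA and 0.01% Tween-20, 1nM USP1/UAF1 is exposed to compound for 15 min, then Ub-Rho (150nM final) is added and fluorescence is read over time.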

Assay [16] is described as follows: Primary qHTS for small molecule stabilizers of the endoplasmic reticulum resident proteome: Secreted ER Calcium Modulated Protein (SERCaMP) assay (AID 1508630). Also: % is scaled to controls: 0 for no effect and ±100 for the full control effect. Conditions: SH-SY5Y GLuc-SERCaMP (Gaussia luciferase released on ER calcium loss) secretion, thapsigargin, luminescence; series mostly up to 38.4 µM. The method in brief: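 GLuc-SERCaMP-expressing SH-SY5Y cells, pretreated 16 h with compound, are challenged with thapsigargin to empty ER calcium stores; after 4 h, coelenterazine is added directly to the medium and luminescence is imaged.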

The nature of assay [17]: qHTS Assay for Identification of Small Molecule Agonists for Hypoxia Response Element Signaling Pathway (AID 914; active = well fitted activation curve with a large enough effect in the signal ratio, with a control signal flat, not every such curve was filed as active; the % refers to the signal ratio; also: % of control where 0% means no effect). The conditions noted are these: ME-180 HRE-bla reporter, beta-lactamase ratio, CoCl2, 17 h; activation: stronger effect = higher value. In a few lines: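 ME-180 cells carrying an HRE-driven beta-lactamase reporter were treated with compounds in a titration series plus an EC50 level of CoCl2 for 17 h at 37 degrees Celsius; CCF4 readout as the 460nm/530nm ratio gave AC50 values.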

The mark [18] stands for this setting: measured here: cell count channel max response.
Where [19] appears, read: measured here: lipid channel max response.

Sequence of Dual specificity protein kinase CLK4 (Homo sapiens) (Q9HAZ1 whole entry, looked up): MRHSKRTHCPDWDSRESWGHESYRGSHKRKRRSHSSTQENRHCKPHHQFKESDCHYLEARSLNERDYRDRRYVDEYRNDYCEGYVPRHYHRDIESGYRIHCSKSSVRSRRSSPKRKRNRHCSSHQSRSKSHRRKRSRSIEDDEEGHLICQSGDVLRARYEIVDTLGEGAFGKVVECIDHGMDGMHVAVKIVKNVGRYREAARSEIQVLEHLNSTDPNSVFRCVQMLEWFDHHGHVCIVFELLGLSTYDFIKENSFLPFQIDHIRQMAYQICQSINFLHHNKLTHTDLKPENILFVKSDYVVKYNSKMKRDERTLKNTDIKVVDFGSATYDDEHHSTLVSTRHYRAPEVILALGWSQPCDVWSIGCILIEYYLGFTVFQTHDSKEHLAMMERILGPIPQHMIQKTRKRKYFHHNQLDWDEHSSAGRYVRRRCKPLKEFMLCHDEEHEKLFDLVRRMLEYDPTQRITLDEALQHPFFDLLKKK
Sequence of Ubiquitin carboxyl-terminal hydrolase 1 (Homo sapiens) (O94782 whole entry, looked up): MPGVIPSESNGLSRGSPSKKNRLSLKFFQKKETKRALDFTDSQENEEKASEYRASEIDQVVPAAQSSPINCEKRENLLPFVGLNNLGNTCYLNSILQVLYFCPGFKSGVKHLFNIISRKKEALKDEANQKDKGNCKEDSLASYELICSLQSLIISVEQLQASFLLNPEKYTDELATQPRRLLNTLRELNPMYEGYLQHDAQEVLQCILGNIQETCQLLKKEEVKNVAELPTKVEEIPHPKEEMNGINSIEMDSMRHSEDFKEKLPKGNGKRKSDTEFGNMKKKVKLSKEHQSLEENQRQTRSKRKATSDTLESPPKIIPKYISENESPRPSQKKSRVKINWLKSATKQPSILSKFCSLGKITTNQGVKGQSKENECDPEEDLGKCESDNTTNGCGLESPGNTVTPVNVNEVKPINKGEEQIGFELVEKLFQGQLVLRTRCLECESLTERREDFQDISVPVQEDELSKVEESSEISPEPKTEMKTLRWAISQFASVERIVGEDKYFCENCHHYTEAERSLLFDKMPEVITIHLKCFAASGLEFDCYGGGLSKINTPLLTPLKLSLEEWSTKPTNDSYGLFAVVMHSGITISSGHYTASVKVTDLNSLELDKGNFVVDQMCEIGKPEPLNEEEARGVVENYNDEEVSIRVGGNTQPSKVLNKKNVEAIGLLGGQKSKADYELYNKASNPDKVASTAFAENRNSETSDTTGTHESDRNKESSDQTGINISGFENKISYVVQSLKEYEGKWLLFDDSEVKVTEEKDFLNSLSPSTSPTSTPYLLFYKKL
Sequence of Cytochrome P450 1A2 (Homo sapiens) (P05177 whole entry, looked up): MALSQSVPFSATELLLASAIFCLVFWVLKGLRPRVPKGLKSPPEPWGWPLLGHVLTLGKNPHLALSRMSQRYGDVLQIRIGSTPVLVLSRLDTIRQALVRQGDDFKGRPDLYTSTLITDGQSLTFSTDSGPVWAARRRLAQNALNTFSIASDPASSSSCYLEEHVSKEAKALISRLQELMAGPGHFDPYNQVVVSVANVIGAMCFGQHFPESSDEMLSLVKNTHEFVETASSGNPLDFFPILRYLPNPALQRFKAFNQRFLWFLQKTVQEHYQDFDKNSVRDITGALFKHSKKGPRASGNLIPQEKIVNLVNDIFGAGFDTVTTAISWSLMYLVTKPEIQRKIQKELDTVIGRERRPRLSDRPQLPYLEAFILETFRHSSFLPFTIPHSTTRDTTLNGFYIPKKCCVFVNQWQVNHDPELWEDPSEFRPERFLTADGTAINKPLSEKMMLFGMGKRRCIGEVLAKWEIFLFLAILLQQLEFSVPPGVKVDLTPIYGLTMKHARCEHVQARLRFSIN
Sequence of Lysosomal acid glucosylceramidase (Homo sapiens) (P04062 whole entry, looked up): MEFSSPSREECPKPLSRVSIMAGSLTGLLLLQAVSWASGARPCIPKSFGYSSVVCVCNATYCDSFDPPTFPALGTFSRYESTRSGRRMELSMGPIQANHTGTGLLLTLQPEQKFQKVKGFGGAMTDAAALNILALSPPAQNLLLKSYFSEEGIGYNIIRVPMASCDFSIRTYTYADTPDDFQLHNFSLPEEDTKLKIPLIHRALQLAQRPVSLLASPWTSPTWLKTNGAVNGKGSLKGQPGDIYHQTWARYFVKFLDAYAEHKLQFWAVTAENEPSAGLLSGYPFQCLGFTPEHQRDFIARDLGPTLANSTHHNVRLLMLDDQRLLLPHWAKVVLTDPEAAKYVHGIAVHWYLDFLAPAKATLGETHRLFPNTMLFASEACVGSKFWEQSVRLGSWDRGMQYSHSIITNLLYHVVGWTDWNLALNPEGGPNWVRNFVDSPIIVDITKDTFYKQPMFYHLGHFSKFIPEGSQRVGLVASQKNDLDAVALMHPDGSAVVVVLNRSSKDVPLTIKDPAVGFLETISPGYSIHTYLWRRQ

Regarding `Cc1cccc(CNc2cc(-c3c(C)noc3C)ncn2)c1`, the Potency in assay [1] is > 11.4 µM (inactive); in assay [3], 1 µM (active); in [6], > 46 µM (inactive); in assay [7], > 46 µM (inactive); in assay [10], 5.01 µM (active); in assay [13], 15.8 µM (active). Besides, in [14], the Potency was 15.8 µM (active). Besides, the activity change, negative = inhibition in [2] was -5.03% (inactive); in assay [4] it was -10.8% (inactive); in assay [12] it was 8.24% (inactive). Moreover, the activity, negative = inhibition in [5] is -4.88% (inactive). Also, the call in [8] was inactive. In addition, the Potency entry in assay [9], in [11], in assay [15] and in [16] was “inactive” each time. Further, the max response in assay [12] (setting [18]) was 14.9%; in assay [12] (setting [19]), 22%.

With `COc1ccc(-n2c(=O)c(-c3cccs3)nc3cnc(N4CCOCC4)nc32)cc1`, the Potency is > 11.4 µM (inactive) in assay [1], 12.6 µM (active) in assay [3], > 9.22 µM (inactive) in assay [6] and > 46 µM (inactive) in assay [7]. The activity change, negative = inhibition in [2] was 0.656% (inactive); in assay [4], -15.7% (inactive); in assay [12], 5.16% (inactive). The call in assay [8] was inactive. The Potency entry in assay [9], in [11], in [13], in assay [14], in assay [15] and in assay [16] was “inactive” throughout. Besides, the max response in assay [12] (setting [18]) is 28.1%; in [12] (setting [19]) it was 27.2%.

Regarding `O=c1c(-c2ccc(F)cc2)nc2cnc(Nc3ccccc3)nc2n1C[C@H]1CCCO1`, the Potency was > 11.4 µM (inactive) in assay [1]; 2 µM (active) in [3]; > 9.22 µM (inactive) in assay [6]; > 46 µM (inactive) in assay [7]; 3.55 µM (active) in [12]. The activity change, negative = inhibition in assay [2] was -19.3% (inactive). In addition, in assay [8], the compound was called inactive. Also, the Potency result in assay [9], in [11], in assay [13], in assay [14], in [15] and in assay [16] was “inactive” each time. Further, the max response in assay [12] (setting [18]) was -27.1%; in assay [12] (setting [19]) it was -76%.

For `O=c1c(-c2cccs2)nc2cnc(N3CCOCC3)nc2n1Cc1cccs1`, the Potency in [1] was > 11.4 µM (inactive); in [3] it was 15.8 µM (active); in [6], > 9.22 µM (inactive); in assay [7] it was > 46 µM (inactive). The activity change, negative = inhibition was 15.1% (inactive) in assay [2], -8.44% (inactive) in assay [4] and -15.7% (inactive) in [12]. For the same compound, the compound was called inactive in assay [8]. Also, the Potency entry in assay [9], in assay [11], in assay [13], in assay [14], in assay [15] and in assay [16] was “inactive” throughout. The results for the max response in assay [12] (setting [18]) and in [12] (setting [19]) were 22.5% and 0.532%, respectively.

For the compound `COc1ccc(Oc2ncc3nc(C)c(=O)n(C[C@H]4CCCO4)c3n2)cc1`, the Potency in assay [1] was > 11.4 µM (inactive); in [3], 12.6 µM (active); in assay [6] it was > 9.22 µM (inactive); in [7] it was > 46 µM (inactive); in assay [10] it was 3.98 µM (active). For the same compound, the results for the activity change, negative = inhibition in assay [2], in [4] and in assay [12] were -5.04% (inactive), 1.62% (inactive) and -2.24% (inactive), respectively. Further, the activity, negative = inhibition in assay [5] was -14.8% (inactive). For the same compound, the compound was classed as inactive in assay [8]. The Potency result in assay [9], in [11], in assay [13], in assay [14], in assay [15] and in assay [16] was “inactive” each time. Further, the activation in [17] was -5.29% (inactive). Further, the max response in [12] (setting [18]) is -3.75%; in assay [12] (setting [19]), -4.08%.
